Experimental data from PubChem BioAssay AID686978 (National Center for Advancing Translational Sciences (NCATS), 2013).
Among all 420,000 compounds or so, about 64,000 (15%) were called active. Not shown: some 27% with an inconclusive outcome. Calls come from the whole dose curve; as a rule, active = well fitted inhibition curve with a large enough effect; inconclusive = small, poorly fitted or top-dose-only effect; inactive = flat fitted curve, though single readings scatter. The list is a sample of the results. Where a call stands in place of a potency, no number is given.
Potency is the fitted concentration of half-maximal effect.

Experiment: qHTS for Inhibitors of human tyrosyl-DNA phosphodiesterase 1 (TDP1): qHTS in cells in absence of CPT; note: nearly all actives have a fitted effect of over 55% in size
Conditions: DT40 Tdp1-/- hTDP1 cells, no CPT, ATP luminescence, 48 h; activity change, negative = growth inhibition: at 46.2 µM (top of the series)
Summary of the method: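 Readout: luminescence from CellTiter-Glo after 30 min in the dark at RT. Cells: DT40 Tdp1-/- with stable hTDP1, 400/well. Exposure: compounds alone, ≥48 hr, 37 °C.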
With Cc1nnc(NC(=O)CSc2nc(C3CCCCC3)nc3ccccc23)s1 the Potency was “inactive”. For O=C(NCCCn1ccnc1)c1ccccc1F, the Potency was “inactive”. In the case of O=C1COc2ccc(C(=O)CSc3ccc(Br)cc3)cc2N1, the Potency is reported as 16.4 µM (active). With CNCCCOc1cc2nc(N3CCCN(C)CC3)nc(NC3CCN(C)CC3)c2cc1OC the Potency was “inactive”. For COCCNC(=O)C1C(=O)Nc2ccccc2C(=O)N1c1ccc2c(c1)OCCO2 (configuration not stated), the Potency was “inactive”. With Cc1csc[n+]1CCC1CCCCC1 the Potency was 10 µM (active). In the case of Cc1nn(C)cc1C(=O)Nc1ccccc1Br, the Potency is reported as “inactive”. For COc1ccccc1N1CCN(C(=O)C(=O)N/N=C/c2ccccc2F)CC1, the Potency was “inactive”. In the case of COc1cc2c(cc1OC)C(c1ccc(C)o1)CC(=O)N2 (configuration not stated), the Potency is reported as “inactive”. With Cc1nc2ccccn2c(=O)c1NC(=O)c1cccs1 the Potency was “inactive”. With CSc1ncc(Cl)c(C(=O)Nc2ccc(S(=O)(=O)N3CCCC(C)C3)cc2)n1 (configuration not stated) the Potency was 14.6 µM (active). For O=C(O)CN1c2cccc3cccc(c23)S1(=O)=O, the Potency was “inactive”. In the case of Cc1cc(/C=N/NC(=O)c2cccnc2)c(C)n1CC(C)C, the Potency is reported as “inactive”. For Cc1cccc(NC(=O)COC(=O)c2ccccc2OCc2cccc(Br)c2)c1, the Potency was 22.4 µM (active). For Cc1nn2c(NCCN(C)C)c3c(nc2c1-c1ccccc1)CCC3, the Potency was 25.9 µM (active). With O=C(C1CC(=O)N(C2CCCC2)C1)N1CCN(c2cccc(C(F)(F)F)c2)CC1 (configuration not stated) the Potency was 11.6 µM (active). In the case of COCCC(=O)Nc1ccc2c(c1)CN(C(=O)CCOC)CC2, the Potency is reported as “inactive”. With COc1cccc(N2CC(C(=O)NCc3n[nH]c(=O)c4ccccc34)CC2=O)c1 (configuration not stated) the Potency was “inactive”. In the case of O=C(COC(=O)c1cccc(Cl)c1)NC1CCCCCCC1, the Potency is reported as “inactive”. For CCOC(=O)c1cc2cc3ccccc3cc2oc1=O, the Potency was “inactive”. In the case of CCCCN(C)CCCNC(=O)CN1N=C(c2ccc(OC)cc2)CCC1=O, the Potency is reported as “inactive”. In the case of Cc1cc(C)cc(NS(=O)(=O)c2ccc(Oc3ncc(C(F)(F)F)cc3Cl)cc2)c1, the Potency is reported as 13 µM (active). For O=C(Nc1ccc(C(=O)NCc2ccccc2Cl)cc1)C1=CSCCO1, the Potency was “inactive”. In the case of CC(=O)CC[C@@H](C)O[C@@H]1OC(C)[C@H](O)CC1O (some centres not stated), the Potency is reported as “inactive”. With NC(Cc1ccc(F)cc1)c1csc(Nc2nncc3ccccc23)n1 (configuration not stated) the Potency was 4.11 µM (active). With Cc1cccc(C(=O)NCCCN(C)CCCNC(=O)c2cccc(C)c2)c1 the Potency was “inactive”. With O=C(O)c1cccc(NC(=O)c2cc(-c3cccc(Cl)c3)nc3ccccc23)c1 the Potency was “inactive”. For O=C(CSC1CC(=O)N(CCc2ccccc2)C1=O)Nc1ccc(Cl)cc1 (configuration not stated), the Potency was “inactive”. For COCCOCCn1cnc2ccccc21, the Potency was “inactive”. In the case of O=C(c1ccc(Cl)c(S(=O)(=O)N2CCCCCC2)c1)N1CCN(c2ccc(O)cc2)CC1, the Potency is reported as “inactive”. For c1ccc2c(Nc3ccncc3)nc(-c3ccc4c(c3)OCO4)nc2c1, the Potency was 14.6 µM (active). In the case of O=C1c2ccccc2C(=O)N1CCOc1ccc(F)cc1, the Potency is reported as “inactive”. For COc1cccc(NC(C)=[N+](C)CCNS(=O)(=O)c2ccc(Cl)cc2)c1, the Potency was “inactive”. In the case of Cc1cc(C)cc(OCc2nnc(SCC(=O)Nc3ccccc3)o2)c1, the Potency is reported as “inactive”. With Cc1ccc(-c2cc(C(=O)NC3CCN(Cc4ccccc4)CC3)c3ccccc3n2)cc1 the Potency was 16.4 µM (active). In the case of Cc1ccc(S(=O)(=O)N2CCC(Oc3ccc(-n4cnnn4)cc3)CC2)cc1, the Potency is reported as “inactive”. For O=C(CSCC(=O)Nc1cccc([N+](=O)[O-])c1)Nc1ccccc1, the Potency was “inactive”. With Cc1ccc2c(c1)N(CC(=O)N1CCCC(C)C1)C(=O)CO2 (configuration not stated) the Potency was “inactive”. For Cc1ccc(OCCNC(=O)CN2C(=O)NC3(CCCC3)C2=O)cc1, the Potency was “inactive”. For CCC(C)C1(C2CCCC2)NC(=O)NC1=O (configuration not stated), the Potency was “inactive”. With Cc1ccc(C(=O)N/C(=C\c2cn(C)c3ccccc23)C(=O)N2CCN(C)CC2)cc1 the Potency was “inactive”. For CCc1noc(C)c1C(=O)N1CCCSC1=Nc1ccccc1OC, the Potency was “inactive”. In the case of C=CCC(Nc1ccccc1)c1cccc(OC)c1OC (configuration not stated), the Potency is reported as “inactive”. With COc1ccc(CC(NC(C)=O)C(=O)N2CCN(C(=O)Nc3cccc(Cl)c3)CC2)cc1OC (configuration not stated) the Potency was “inactive”. With CN(CC(=O)N1CCN(c2ccccc2)CC1)S(=O)(=O)c1cccs1 the Potency was “inactive”. With COc1ccc(C(=O)NCc2cn3ccccc3n2)cc1 the Potency was “inactive”. With CC(C)[C@@H]1NC(=O)c2cc([N+](=O)[O-])cc(I)c2NCCC[C@@H](C(=O)NC(CC(=O)O)C(N)=O)NC(=O)[C@H](CO)NC1=O (some centres not stated) the Potency was “inactive”. With COc1cc(NC(=O)NCC2CCN(Cc3ccc(C)cc3)CC2)cc(OC)c1OC the Potency was “inactive”. With CCC(C)NC(=O)CSC1=Nc2ccccc2C2=NC(CCC(=O)NCc3ccco3)C(=O)N12 (configuration not stated) the Potency was “inactive”. With CCCCNC(=O)C(C)N(CCN(C)C)C(=O)CCCCCN1C(=O)NC(c2ccc(Cl)cc2)C(C(=O)OCc2ccccc2)=C1C (configuration not stated) the Potency was 16.4 µM (active). In the case of CC(C)(C)c1ccc(Oc2ccc(N)cc2)cc1, the Potency is reported as “inactive”. For C/C(=N\NC(=O)c1cccnc1)c1ccc(-n2ccnc2)cc1, the Potency was “inactive”. In the case of CCN1CCC(=NNC(=O)c2ccc(C)c([N+](=O)[O-])c2)CC1, the Potency is reported as “inactive”. For CN(Cc1ccc(F)cc1Cl)S(=O)(=O)c1cccs1, the Potency was “inactive”. In the case of N#Cc1ccc(-c2nc3c(Cl)cc(C(F)(F)F)cn3c2Cc2ccccc2C(F)(F)F)cc1, the Potency is reported as “inactive”. In the case of Cc1cc(N(C)C)cc(C)[n+]1[O-], the Potency is reported as “inactive”. For COc1ccc(-c2cn3nc(N4CCCC(C(=O)NCCCOC(C)C)C4)sc3n2)cc1 (configuration not stated), the Potency was 18.4 µM (active). With Cc1cc(OCCCCOc2ccc(C#N)cc2)ccc1[N+](=O)[O-] the Potency was 8.2 µM (active). In the case of Cc1noc(C)c1COC(=O)Cn1c(C)nc2ccccc21, the Potency is reported as “inactive”. For NCCCCCC(=O)N/N=C/c1ccc2nccnc2c1, the Potency was “inactive”. For Cc1cn([C@H]2C[C@H](O)[C@@H](/C=C/C(=O)NCCCc3ccccc3)O2)c(=O)[nH]c1=O, the Potency was “inactive”. With CCCC(=O)C1CCN(Cc2ccccc2)CC1 the Potency was “inactive”. For CC1(C)CC(CCC(=O)Nc2ccccc2Cl)C(=O)O1 (configuration not stated), the Potency was “inactive”. In the case of Cc1cc(C(=O)CCl)c(C)n1CC1COc2ccccc2O1 (configuration not stated), the Potency is reported as 2.59 µM (active). With O=C1c2ccccc2NC(c2ccccc2O)N1NS(=O)(=O)c1ccccc1 (configuration not stated) the Potency was “inactive”. In the case of COc1ccccc1/C=C/C(=O)OCC(=O)NC1CCCCCC1, the Potency is reported as “inactive”. With Nc1nc(COC(=O)CCC(=O)c2ccc(Cl)cc2)nc(Nc2ccccc2)n1 the Potency was “inactive”. With COc1ccc(S(=O)(=O)NCc2ccc(C(=O)N(C)Cc3ccco3)cc2)cc1 the Potency was “inactive”. With Cc1ccc(OCC(=O)Nc2nnc(-c3ccco3)s2)cc1 the Potency was “inactive”. For Nc1nc2c(ncn2[C@@H]2O[C@H](CNCc3ccc(OCCCN4CCOCC4)cc3)[C@@H](O)[C@H]2O)c(=O)[nH]1, the Potency was “inactive”. For CCCCNC(=O)N1CCN(S(C)(=O)=O)CC1, the Potency was “inactive”. For Cc1ccc(-n2c(SCC(=O)Nc3ncc(Cl)cc3Cl)nc3ccccc32)cc1, the Potency was 13 µM (active). In the case of COc1ccc([C@H]2CC(=O)C[C@@H](CCn3cc(CC4CCCC4)nn3)O2)cc1, the Potency is reported as “inactive”. In the case of NC(=O)c1nsc(C(=O)N(CCCN2CCOCC2)C(C(=O)NC2CCCCC2)c2ccc(Cl)cc2)c1N (configuration not stated), the Potency is reported as “inactive”. In the case of CCc1ccc(C(=O)OCC(=O)NCC(F)(F)F)cc1, the Potency is reported as “inactive”. In the case of CCOc1ccc(C(CC(=O)O)NC(=O)Cc2ccccc2)cc1OC (configuration not stated), the Potency is reported as “inactive”. With O=C(COC(=O)CNC(=O)C1CCCCC1)NCc1ccccc1 the Potency was “inactive”. In the case of O=C(NCCCn1ccnc1)Nc1ccc(Cl)cc1Cl, the Potency is reported as “inactive”. With C/C(=N\NC(=O)C(N)=O)c1ccc2c(c1)OCCO2 the Potency was “inactive”. In the case of Cc1ccc2nc(N(CCN(C)C)C(=O)C3=COCCO3)sc2c1, the Potency is reported as “inactive”. In the case of CC1(C(=O)NS(=O)(=O)c2ccccc2)CCN1C(=O)C1CCCCC1 (configuration not stated), the Potency is reported as “inactive”. For Cc1cccc(NC(=O)N2CCCCCC2)c1C, the Potency was “inactive”. In the case of COc1cc(NC(=O)c2cncc(-c3ccc(C#N)cc3)c2)cc(C(=O)Nc2cccc(C(F)(F)F)c2)c1, the Potency is reported as 10.3 µM (active). In the case of CC(C)Oc1ccc(CCc2n[nH]c(=S)n2Cc2ccccc2)cc1, the Potency is reported as 20.6 µM (active). In the case of CCN(CC)CCN1C(=O)C2C(C(=O)Nc3ccc(Br)cc3)C3C=CC2(O3)C1C(=O)NC1CCCCC1 (configuration not stated), the Potency is reported as “inactive”. For Nc1nc(N)c(N=O)c(N)n1, the Potency was “inactive”. For COc1ccc(OCCCCN2CCC(C)CC2)cc1, the Potency was “inactive”. For Cc1ccc(C(=O)N/C(=C\c2cccs2)C(=O)NCCc2ccccn2)cc1C, the Potency was “inactive”. In the case of CC(NC(=O)CNC(=O)Cc1cccc2ccccc12)c1ccc(S(N)(=O)=O)cc1 (configuration not stated), the Potency is reported as “inactive”. With CCOC(=O)N1CCC(NC(=O)CCc2ccccc2)CC1 the Potency was “inactive”. In the case of Cc1cccnc1C(NC(=O)C1CCN(Cc2ccc(Cl)c(Cl)c2)CC1)c1ccc(Cl)cc1 (configuration not stated), the Potency is reported as 4.61 µM (active). With COc1cccc(/C=N/NC(=O)c2[nH]nc3c2CCc2ccccc2-3)c1O the Potency was 2.91 µM (active). With COc1ccc(-c2nc(Cn3c(=O)cc(C)c4c(C)nn(-c5ccccc5)c43)c(C)o2)cc1OC the Potency was “inactive”. For CCc1nc(Nc2ccc(NC(C)=O)cc2)c2oc3ccccc3c2n1, the Potency was “inactive”. With Cc1ccc2cc(CN(c3ccc(C)c(C)c3)S(C)(=O)=O)c(=O)[nH]c2c1 the Potency was “inactive”. With COc1ccc(C(=O)Nc2ccc(N3CCC(C)CC3)cc2)cc1Br the Potency was “inactive”. With CN1c2ccc([N+](=O)[O-])cc2C(C)(C)C12C=Cc1cc(C(=O)O)ccc1O2 (configuration not stated) the Potency was “inactive”. With COc1cc(COCC(O)CN2CCN(Cc3ccc4c(c3)OCO4)CC2)cc(OC)c1OC (configuration not stated) the Potency was “inactive”. With C=CCn1c(CNS(=O)(=O)c2ccc(Br)cc2)nnc1SC the Potency was “inactive”. With CCc1ccc(NC(=O)CS(=O)CC(=O)N2CCN(c3ccccc3F)CC2)cc1 (configuration not stated) the Potency was “inactive”. With CN(c1cccc(NC(=O)Nc2ccc(Cl)cc2)c1)S(C)(=O)=O the Potency was 25.9 µM (active). With COc1ccccc1CCC(=O)NNC(=O)c1ccncc1 the Potency was “inactive”. With Cc1c(C(=O)NCc2ccccc2Br)oc2ccc3c(c12)C(=O)CC(C)(C)O3 the Potency was 16.4 µM (active). In the case of CCOC(=O)CSc1nnc(CNC(=O)c2cccs2)n1-c1cc(OC)ccc1OC, the Potency is reported as “inactive”. With Cc1cccc(NC(=O)Cn2c(C(F)(F)F)nc3ccccc32)c1C the Potency was “inactive”. In the case of O=c1cc(CSc2ccccn2)nc(N2CCN(c3ccccc3)CC2)[nH]1, the Potency is reported as “inactive”. For Cc1nc(C)c(-c2csc(NCCc3ccccc3)n2)s1, the Potency was 13 µM (active).
